# Assay results as given in PubChem BioAssay (NCATS).
# Results filed as inconclusive are left out. Entries that show only a call come without a potency. Calls of active or inactive are those of the source. Calls follow the shape of the full dose curve.
# Test: Cytotoxicity counterscreen for inhibitors of SARS-CoV-2 cell entry (AID 1645845); also: nearly all actives have a fitted effect of over 50% in size
# Conditions: cell viability (SARS-CoV-2 entry assay cells); series mostly up to 57.1 µM
# Procedure, shortened: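 ATP-content luminescence (ATPLite 1step, 15 min RT) read after 48 h compound exposure of Expi293F cells stably expressing human ACE2; normalized to cells-only wells and media-only wells.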
row,Structure (SMILES),Potency
1,CC(=O)c1ccc(S(=O)(=O)NC(=O)NC2CCCCC2)cc1,inactive
2,CCCCOCCOC(=O)c1cccnc1,inactive
3,CC(=O)OCC1=C(C(=O)O)N2C(=O)[C@@H](NC(=O)Cc3cccs3)[C@H]2SC1,inactive
4,Cc1c(NC(=O)c2cccnc2)c(=O)n(-c2ccccc2)n1C,inactive
5,CC(=O)CC/C=C(\C)CC/C=C(\C)CC/C=C(\C)CCC=C(C)C,inactive
6,C[C@@H]1CN(c2c(F)c(F)c3c(=O)c(C(=O)O)cn(C4CC4)c3c2F)C[C@H](C)N1,inactive
7,Cc1nnc(SCC2=C(C(=O)O)N3C(=O)[C@@H](NC(=O)Cn4cnnn4)[C@H]3SC2)s1,inactive
8,CC(=O)OCC(=O)[C@@]1(OC(C)=O)[C@@H](C)C[C@H]2[C@@H]3C[C@H](F)C4=CC(=O)C=C[C@]4(C)[C@@]3(F)[C@@H](O)C[C@@]21C,inactive
9,CCCCC(CC)CN1CN(CC(CC)CCCC)CC(C)(N)C1 (stereo not drawn),inactive
10,O=C(O)COc1nn(Cc2ccccc2)c2ccccc12,inactive
11,Cc1cc2nc3c(=O)[nH]c(=O)nc-3n(C[C@H](O)[C@H](O)[C@H](O)CO)c2cc1C,inactive
12,COc1ccc2c(c1)c(CC(=O)OC/C=C(\C)CC/C=C(\C)CCC=C(C)C)c(C)n2C(=O)c1ccc(Cl)cc1,inactive
13,CN(C)CCOC(=O)COc1ccc(Cl)cc1,inactive
14,Nc1nc(=O)n([C@@H]2CS[C@H](CO)O2)cc1F,inactive
15,CCc1oc2ccccc2c1C(=O)c1cc(I)c(O)c(I)c1,inactive
16,COc1ccc(C(=O)c2ccccc2O)c(O)c1,inactive
17,CC(C(=O)O)c1ccc2c(c1)[nH]c1ccc(Cl)cc12 (stereo not drawn),inactive
18,c1ccc(-c2nc[nH]c2-c2ccccc2)cc1,inactive
